Unmarked numbers belong to inactive results. Inconclusive results are not listed. A call without a number means that no potency is given here. The source made the active and inactive calls. Unless noted, calls come from the whole dose curve; as a rule, active = well fitted curve in the direction sought with a large enough effect in the repeat runs; inconclusive = weak or mixed curves; inactive = no such curve, though single readings can be large; an effect the other way counts as inactive or inconclusive.
Key:
[1] = qHTS assay for small molecules that induce genotoxicity in human embryonic kidney cells expressing luciferase-tagged ATAD5 (AID 651632); note: nearly all actives have a fitted effect of over 15% in size
Procedure, shortened: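 Cells were seeded at 2,000 per well, dosed with compound, and incubated 16 hr at 37C in 5% CO2. Luciferase activity was then quantified after a 30 min room-temperature incubation with Amplite.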

[2] = qHTS assay for small molecule agonists of the p53 signaling pathway - cell viability (AID 651633; calls by dose curve;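 note: p53RE-bla HCT reporter cells with a stable beta-lactamase p53 reporter; series mostly up to about 83 µM; nearly all actives have a fitted effect of over 30% in size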)
Procedure, shortened: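 p53RE-bla cells, seeded at 4,000 per well and rested 5 h at 37 C/5% CO2, received compounds in DMSO for 16 h at 37 C. CellTiter-Glo was then added, and luminescence was read after 30 min at room temperature to gauge cytotoxicity.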

[3] = qHTS assay for small molecules that induce genotoxicity in human embryonic kidney cells expressing luciferase-tagged ATAD5 - cell viability (AID 651634; calls by dose curve; note: nearly all actives have a fitted effect of over 25% in size)
Procedure, shortened: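 Cells (HEK293T, luciferase-tagged ATAD5) are seeded at 2,000 per well, dosed with compound or DMSO vehicle, and incubated 15.5 hr at 37C and 5% CO2. CellTiter-Fluor is added for 30 min before fluorescence is measured.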

[4] = qHTS assay to test for compound auto fluorescence at 535 nm (green) in HepG2 cells (AID 720675)
[5] = qHTS assay to test for compound auto fluorescence at 460 nm (blue) in HEK293 cells (AID 720678)
Procedure, shortened: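 Blue-channel (Ex/Em 405/460 nm) intensity measured in HEK293 cultures after overnight compound exposure at 37C; signal expressed relative to triamterene. Cells plated 2,000 per well in 10% dialyzed FBS medium and allowed 4-5 hr to attach.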

[6] = qHTS assay to test for compound auto fluorescence at 590 nm (red) in HEK293 cells (AID 720679)
Procedure, shortened: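 Red-channel autofluorescence (Ex/Em 540/590 nm; Rose Bengal sodium reference) was measured after overnight 37C, 5% CO2 exposure of attached HEK293 cells, 2,000 per well in medium with 10% dialyzed FBS.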

[7] = qHTS assay to test for compound auto fluorescence at 535 nm (green) in HEK293 cells (AID 720680)
[8] = qHTS assay to test for compound auto fluorescence at 460 nm (blue) in HEK293 cell free culture (AID 720681)
Procedure, shortened: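 Test compounds were pinned into cell-free culture medium (DMEM with 10% FBS) and fluorescence was read directly at Ex/Em 405/460 nm. Signals were expressed as fluorescence equivalents of triamterene, with DMSO vehicle as control.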

[9] = qHTS assay to test for compound auto fluorescence at 535 nm (green) in HEK293 cell free culture (AID 720682)
Procedure, shortened: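 Green-channel intensity (Ex/Em 485/535 nm) was recorded from compound-treated wells containing only DMEM with 10% FBS. Fluorescein provided the equivalency standard.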

[10] = qHTS assay to test for compound auto fluorescence at 590 nm (red) in HEK293 cell free culture (AID 720683)
Procedure, shortened: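 Tox21 10K library compounds were pinned into cell-free DMEM with 10% FBS and fluorescence was read at excitation 540 nm. Activity is expressed as Rose Bengal sodium equivalency.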

[11] = qHTS assay to test for compound auto fluorescence at 590 nm (red) in HepG2 cell free culture (AID 720684)
Procedure, shortened: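 Ex 540 / Em 590 nm read of compound in cell-free MEM (10% FBS). Rose Bengal sodium reference.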

[12] = qHTS assay to test for compound auto fluorescence at 460 nm (blue) in HepG2 cell free culture (AID 720685)
Procedure, shortened: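 Cell-free plates of MEM plus 10% FBS received 23 nL compound or DMSO vehicle; blue-channel (405/460 nm) intensity scored against triamterene as reference fluorophore.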

[13] = qHTS assay to test for compound auto fluorescence at 535 nm (green) in HepG2 cell free culture (AID 720686)
[14] = qHTS assay to test for compound auto fluorescence at 460 nm (blue) in HepG2 cells (AID 720687)
Procedure, shortened: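 Cells (2,000/well in MEM with 10% FBS) attached overnight at 37 C, then were exposed to compound or DMSO for 1 hr at 37 C, 5% CO2. Fluorescence read at Ex/Em 405/460 nm, expressed as triamterene-equivalent signal.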

[15] = qHTS assay for small molecule disruptors of the mitochondrial membrane potential - cell viability (AID 720634; calls by dose curve;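 note: human HepG2 liver cancer cells; series mostly up to about 83 µM; nearly all actives have a fitted effect of over 20% in size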)
Procedure, shortened: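 Cytotoxicity was measured by ATP quantitation in HepG2 wells that had first been treated with compound for 1 hr and stained with m-MPI dye; CellTiter-Glo incubation was 30 min at room temperature.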

[16] = qHTS assay for small molecule disruptors of the mitochondrial membrane potential (AID 720635); note: potency is the fitted concentration of half-maximal effect
Procedure, shortened: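 HepG2 cells (2,000/well) attached overnight at 37C, then took compound for 1 hr at 37C, 5% CO2. Mito-MPS dye was added for 30 min; fluorescence was read at 490/535 nm (monomers) and 540/590 nm (aggregates).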

[17] = qHTS assay to test for compound auto fluorescence at 590 nm (red) in HepG2 cells (AID 720674)
Procedure, shortened: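 Compound auto-fluorescence is scored relative to Rose Bengal sodium, measured at 540/590 nm in live HepG2 cultures after 1 hr compound contact (37 C, 5% CO2).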

[18] = target: Glucocorticoid receptor (Homo sapiens) (UniProt P04150); experiment: qHTS assay to identify small molecule agonists of the glucocorticoid receptor (GR) signaling pathway (AID 720691; active = well fitted activation curve with a large enough effect in the signal ratio in the repeat runs, not every such curve was filed as active; the % refers to the signal ratio)
Procedure, shortened: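 Steps: seed GR-bla HeLa cells, incubate 4 h at 37 C/5% CO2; pin-transfer DMSO-dissolved compounds; incubate 18 h at 37 C; add LiveBLAzer B/G FRET substrate; after 2 h at room temperature, measure fluorescence.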

[19] = target: Glucocorticoid receptor (Homo sapiens) (UniProt P04150); experiment: qHTS assay to identify small molecule antagonists of the glucocorticoid receptor (GR) signaling pathway (AID 720692; active = well fitted inhibition curve with a large enough effect in the signal ratio in the repeat runs, not every such curve was filed as active; the % refers to the signal ratio)
Procedure, shortened: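 Antagonism was scored as loss of dexamethasone-driven (5 nM final) reporter signal in HeLa cells bearing a glucocorticoid response element–beta-lactamase construct, after 18 h compound exposure at 37 C and 2 h FRET substrate loading.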

Chain of Glucocorticoid receptor (Homo sapiens) (P04150 whole entry, looked up): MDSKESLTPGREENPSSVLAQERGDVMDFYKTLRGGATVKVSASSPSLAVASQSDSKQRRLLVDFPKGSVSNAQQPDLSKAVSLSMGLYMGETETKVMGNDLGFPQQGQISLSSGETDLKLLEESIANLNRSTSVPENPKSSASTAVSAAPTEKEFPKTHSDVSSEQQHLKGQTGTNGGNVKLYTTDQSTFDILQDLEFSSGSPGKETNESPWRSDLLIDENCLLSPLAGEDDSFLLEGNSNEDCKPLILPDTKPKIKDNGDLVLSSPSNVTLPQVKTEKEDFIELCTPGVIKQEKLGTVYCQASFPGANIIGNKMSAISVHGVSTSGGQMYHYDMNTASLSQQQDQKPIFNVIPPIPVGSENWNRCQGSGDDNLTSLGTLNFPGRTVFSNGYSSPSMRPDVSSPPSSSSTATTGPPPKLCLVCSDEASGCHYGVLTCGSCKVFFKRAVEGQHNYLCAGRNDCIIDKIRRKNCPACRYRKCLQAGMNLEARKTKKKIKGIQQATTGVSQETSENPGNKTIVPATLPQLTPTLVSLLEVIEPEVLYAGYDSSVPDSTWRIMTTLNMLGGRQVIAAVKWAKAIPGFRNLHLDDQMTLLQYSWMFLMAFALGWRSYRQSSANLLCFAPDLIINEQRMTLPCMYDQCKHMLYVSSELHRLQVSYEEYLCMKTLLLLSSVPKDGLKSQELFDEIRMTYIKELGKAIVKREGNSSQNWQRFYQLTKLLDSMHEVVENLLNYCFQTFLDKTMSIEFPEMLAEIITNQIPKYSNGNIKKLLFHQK

Row | SMILES | Potency [1] | Potency [2] | Potency [3] | outcome [4] | Potency [5] | outcome [6] | outcome [7] | Potency [8] | outcome [9] | outcome [10] | outcome [11] | Potency [12] | outcome [13] | Potency [14] | Potency [15] | Potency [16] | outcome [17] | Potency [18] | Potency [19]
1 | Cc1ccc(Nc2ccc(O)c3c2C(=O)c2ccccc2C3=O)cc1 | inactive | inactive | inactive | inactive | inactive | inactive | inactive | inactive | inactive | inactive | inactive | inactive | inactive | inactive |  |  |  |  | 
2 | C1C2OC2C2C1C1CC2C2OC12 (configuration not stated) | inactive | inactive |  | inactive | inactive | inactive |  | inactive | inactive | inactive | inactive | inactive | inactive | inactive | inactive | inactive | inactive | inactive | 
3 | CCCC=O |  | inactive | inactive | inactive | inactive | inactive | inactive | inactive | inactive | inactive | inactive | inactive | inactive |  | inactive | inactive |  | inactive | inactive
4 | CCCCCCOC(=O)CC(CC(=O)OCCCCCC)(OC(=O)CCC)C(=O)OCCCCCC | inactive |  | inactive | inactive | inactive | inactive | inactive | inactive | inactive | inactive | inactive | inactive | inactive |  | inactive |  | inactive | inactive | inactive
5 | CCCc1ccccc1O | inactive |  |  | inactive | inactive | inactive | inactive | inactive | inactive | inactive | inactive | inactive | inactive | inactive |  | 27.3 µM (active) |  | inactive | inactive

Reference: PubChem BioAssay (Tox21)
